MCF10A rereplic: induces DNA re-replication in MCF 10a normal breast cells; hit rate 2.9% among 350,000; MCF 10A DNA re-replication, Hoechst nuclear intensity, 48 h; Potency, µM (series often up to 46.1 µM), without a hit: top-dose activity, positive = re-replication, actives largely listed as activators; also: % of control where 0% means no effect; nearly all actives have a fitted effect of over 50% in size
KB-3-1 cytotox: kills parental KB-3-1 adenocarcinoma cells; Potency, µM (series often up to 46.1 µM), actives largely listed as cytotoxic; hit rate 1.4% among 400,000; AID 1347075; KB-3-1 viability, CellTiter-Glo ATP luminescence, 72 h; also: % is scaled to controls: 0 for no effect and ±100 for the full control effect; nearly all actives have a fitted effect of over 60% in size
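Luminescent ATP read-out (CellTiter-Glo) measures survival of drug-naive KB-3-1 cells after 72 h compound exposure at 37 °C. Titration series was screened from lowest to highest concentration, with DMSO vehicle plates as background controls.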
PINK1 expr mod: PINK1 expression modulation; hit rate 0.2% among 410,000; PINK1 immunofluorescence, high-content cytometry, 24 h; Potency, µM (top dose mostly 76.6 µM), for the others: top-dose activation (PINK1 increase), most hits filed as activators; AID 624263; active = well fitted activation curve with a large enough effect; inconclusive = small, poorly fitted or top-dose-only effect; cell line not stated here; also: % of control where 0% means no effect; nearly all actives have a fitted effect of over 65% in size
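Measures PINK1 amount and localization on or inside mitochondria by immunofluorescence. Stable cells get compounds at 5 concentrations for 24 hours before fixation and staining; CCCP controls included.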
KB-V1 MDR tox: KB-V1 MDR subline cytotoxicity; KB-V1 MDR cells viability, CellTiter-Glo, 72 h; Potency, µM (doses to about 46.1 µM), hits mostly cytotoxic; hit rate 3.4% among 400,000; AID 1347076; also: % is scaled to controls: 0 for no effect and ±100 for the full control effect; nearly all actives have a fitted effect of over 60% in size
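qHTS viability screen in drug-selected KB-V1 MDR cells: 72 h compound treatment at 37 degrees C, ATP luminescence end point.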
SW480 rereplic: induces DNA re-replication in SW480 colon adenocarcinoma cells; SW480 DNA re-replication, Hoechst DNA content imaging, 48 h; AID 624297; hit rate 1.8% among 340,000; Potency, µM (doses to about 46.1 µM), for inactives: at the highest dose re-replication activation, usual class: activators; also: % of control where 0% means no effect; nearly all actives have a fitted effect of over 55% in size
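Treated cells incubate 48 hr (37 C, 5% CO2), are stained 40 min with Hoechst, and nuclear fluorescence is enumerated; a rise in nuclei with high DNA signal marks re-replication.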
An asterisk follows results filed as active; i = inactive; ? = inconclusive; . = no result given; ! = not confirmed by another sample; [ ] = dose if it differs, or a comment. The list is not random: actives were taken first. Their share in the collection is about 6.7%. Unless noted, calls follow the shape of the dose curve; as a rule, active = well fitted curve in the direction sought with a large enough effect; inconclusive = small, poorly fitted or top-dose-only effect, or another doubt; inactive = no such curve, though single readings can be large; an effect the other way counts as inactive or inconclusive. Potency is read from the fitted curve at half-maximal effect.

SMILES	MCF10A rereplic	KB-3-1 cytotox	PINK1 expr mod	KB-V1 MDR tox	SW480 rereplic
C/C(N)=C(/C#N)C(=O)COC(=O)c1cc(-c2ccc(Br)cc2)nc2ccccc12	?	?	1.4%	20.6µM*!	?
COc1ccc2c(c1)c1nc3ccccc3nc1n2Cc1ccc(OC)c(OC)c1	8.2µM*	i	5.0%	i	-2.7%
COCOc1cccc(CN2CCC2(C)C(=O)Nc2ccc(C)cc2)c1 (configuration not stated)	.	i	2.0%	i	.
O=C(Nc1ccc(F)cc1)c1ccc(-n2cncn2)c([N+](=O)[O-])c1	-0.1%	?	-0.4%	11.6µM*	50.3%
Cc1ccc(C(=O)C2CCN(C(=S)NCCCOC(C)C)CC2)cc1	20.6%	i	2.5%	i	14.6µM*
CCN(C(=O)CSc1nc(C)nc2sc(C)c(C)c12)C1CCS(=O)(=O)C1 (configuration not stated)	-3.0%	i	0.9%	i	-21.2%
CCCCOc1ccccc1NC(=O)Cn1c(-c2nonc2N)nc2ccccc21	0.794µM*	4.61µM*	8.3%	1.84µM*	?
O=C1c2cccc3c([N+](=O)[O-])ccc(c23)C(=O)N1c1ccc(Cl)cn1	?	i	-0.6%[38.3 µM]	i	4.11µM*
Cc1nc(N2CCCC2)ncc1C(=O)NCc1cccc(Cl)c1	.	i	-0.4%	i	.
CCn1c2ccccc2c2nc3ccccc3nc21	13µM*	i	-2.8%	i	13.5%
COc1cc2nc(NCCCN3CCN(C)CC3)n3nc(-c4ccccc4)nc3c2cc1OC	13µM*	?	-1.3%	?	?
COc1cccc(Cn2c(=O)n(-c3ccc(Br)cc3F)c(=O)c3sc4ccccc4c32)c1	.	i	1.4%	i	.
CCc1ccc(NC(=O)COC(=O)C2(c3ccc(Cl)cc3)CCCC2)cc1	14.1%	?	22.5%	18.4µM*	?
CCSc1ncc(Cl)c(C(=O)Nc2sc(C(C)=O)c(C)c2C(=O)OC)n1	.	?	0.6%	i	.
O=C(Cn1ncc2c1-c1ccccc1OC2)N1CCN(Cc2ccccc2)CC1	-2.0%	i	0.7%	i	-2.7%
Cc1cc(C)c2c(-n3cccc3)c(C(=O)NCCCN3CCCCC3)sc2n1	.	.	0.7%	.	.
O=C(Nc1nc(-c2ccccn2)cs1)c1ccc(Br)s1	25.9µM*	i	2.8%[38.3 µM]	1.3µM*	2.06µM*
CC(C)NC(=O)COC(=O)CNC(=O)C1CCCCC1	.	i	0.7%	i	.
COC(=O)c1ccc(/C=N/Nc2nc(C)c(C)s2)cc1	23.1µM*	i	1.4%	i	?
COc1ccc(C(=O)N2CCC3(CCN(C)CC3)CC2)cc1	.	.	-0.3%	.	.
FC(F)(F)c1nc(N2CCCC2)ncc1-c1nnnn1-c1ccccc1	16.1%	?	7.1%	2.91µM*	10.4%
Cc1nc(Sc2ccc(Br)cc2)c(C#N)c(C)c1[N+](=O)[O-]	20.6µM*	?	-3.5%	?	18.4%
N/C(=N\OC(=O)COc1ccc(Cl)cc1Cl)c1cccnc1	14.4%	i	14.0%	?	13µM*
O=C(Nc1nnc(-c2ccncc2)s1)Nc1ccc(Cl)cc1F	.	i	.	i	.
CCC(C(=O)N1CCN(S(C)(=O)=O)CC1)c1ccccc1 (configuration not stated)	-0.5%	i	-4.2%[38.3 µM]	i	3.3%
SMILES	MCF10A rereplic	KB-3-1 cytotox	PINK1 expr mod	KB-V1 MDR tox	SW480 rereplic
CC(C)(CC(=O)N1CCN(c2ccc(Cl)cc2)CC1)CC1=NS(=O)(=O)c2ccccc2N1	0.2%	14.6µM*	-0.4%	4.11µM*	1.7%
Cc1cc([N+](=O)[O-])c2[nH]c(C(=O)N/N=C/c3ccccc3C(=O)O)c(-c3ccccc3)c2c1	?	i	-6.2%[38.3 µM]	4.11µM*	?
O=C(CN1CCC(n2nnc3cc(F)ccc32)CC1)N1CCc2ccccc2C1	5.17µM*	i	-3.4%[38.3 µM]	?	?
CCc1nc2c(OCc3ccccc3)cccn2c1N(C)C(=O)COc1ccccc1	.	i	3.5%	i	.
CCS(=O)(=O)c1ccc2oc(SCC(=O)NCc3ccccc3)nc2c1	2.9%	i	0.9%	i	-6.7%
Nc1ncnc2c1C(c1ccccc1)c1c(ccc3ccccc13)O2 (configuration not stated)	22.4%	i	-0.7%	i	-13.1%
Fc1ccc(NC(=S)N2CCn3cccc3C2c2cccnc2)cc1 (configuration not stated)	-0.4%	i	1.0%	i	-2.5%
CCOc1cccc(C2C(C(=O)c3ccco3)=C(O)C(=O)N2c2nnc(C)s2)c1 (configuration not stated)	-4.5%	i	1.7%	i	5.8µM*
COc1ccc(-c2cc3nc(C4CCN(C(=O)OC(C)(C)C)CC4)c(C(=O)Nc4cc(Cl)cc(Cl)c4)cn3n2)cc1	.	i	1.2%	i	.
COc1ccc(-c2c3c(nc4sc(C(=O)Nc5cc(C)on5)c(N)c24)CCC3)cc1	1.46µM*	i	.	i	18.4µM*
CS(=O)(=O)N(CC(=O)NCCSC1CCCCC1)c1ccccc1	-21.3%	i	-1.0%	?	0.7%
Cc1ccc2oc(=O)c3cc(C(=O)N4CCN(c5ccccc5)CC4)sc3c2c1	.	i	-0.3%	i	.
CCCCc1c(-c2ccccc2OC)ncn1CCc1cccc(F)c1	.	?	?	16.4µM*	.
CCOCCCn1c(SCc2nc3ccccc3s2)nc2ccccc2c1=O	?	11.6µM*	6.0%	2.31µM*	?
COc1cc(CN2C[C@@H](CO)O[C@@H](n3cnc4c(NCCCO)ncnc43)C2)cc(OC)c1OC	.	i	0.5%	i	.
COc1ccc(-n2ccnc(NCc3cccs3)c2=O)cc1	.	i	-1.2%	i	.
CC(C)OC(=O)c1cc(C(=O)c2cc(Br)ccc2O)coc1=N	12.1%	i	0.0%	i	0.3%
O=C(Nc1ccc(-c2nc3ccc(NC(=O)c4cccs4)cc3[nH]2)cc1)c1cccs1	?	6.51µM*	6.3%	i	?
O=C(Nn1c(COc2ccccc2)nc2ccccc2c1=O)C(Cl)(Cl)Cl	?	i	3.0%	i	18.4µM*
Nc1ccc(S(=O)(=O)NC2(C(F)(F)F)NC(=O)N(c3ccccc3F)C2=O)cc1 (configuration not stated)	0.2%	i	0.7%	i	-4.5%
Cc1sc(NC(=O)c2cc(-c3ccccc3)nc3ccccc23)c(C(N)=O)c1C	-74.1%	?	10.8%	?	1.7%
CC[C@@]1(C(=O)OC)N[C@H](CN(C)C(=O)c2ccc(F)cc2)[C@@H]2C(=O)N(C)C(=O)[C@@H]21	-1.5%	i	-1.7%	i	-5.5%

Bioassay records from PubChem.
